HepG2 tox-1: qHTS for Inhibitors of TGF-b: Cytotox Counterscreen. HepG2 CAGA-GFP viability, ATP luminescence, 18 h. Potency, µM (titrated, usually from 46.1 µM), hits mostly cytotoxic. actives 0.76% (n = 410,000)
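CellTiter-Glo luminescence gave cytotoxicity after 18 hours at 37 degrees C. The cells were HepG2 CAGA-GFP in 1% FBS DMEM, stimulated with 500 pg/mL TGF-beta after compound addition. %Activity was normalised to no-cell wells (complete cell-killing) and DMSO (no toxicity), and curves were fitted and classified.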
TGFb SMAD3 inh: qHTS for Inhibitors of TGF-b. HepG2 CAGA-GFP TGF-b/SMAD3 reporter, GFP fluorescence, 18 h; TGF-beta stimulated, 500 pg/mL final. AID 588855, 2011. Potency, µM (highest dose often 46.1 µM), most hits filed as inhibitors. actives 1.2% (n = 410,000); further: nearly all actives have a fitted effect of over 65% in size
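HEPG2 CAGA-GFP, 1000 cells/well; 2 h settle, 37 C; cpd via pin tool; TGF-b 500 pg/mL final; 18 h, 37 C; GFP imaging ex488/em500-530; %Activity normalised to -TGF-b and +DMSO controls; CRC fit, curve class.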
TDP1 cell CPT: qHTS for Inhibitors of human tyrosyl-DNA phosphodiesterase 1 (TDP1): qHTS in cells in presence of CPT; chicken DT40 Tdp1-/-;hTDP1 cells + 20 nM CPT, ATP luminescence, 48 h; Potency, µM (titrated, usually from 46.2 µM), actives largely listed as inhibitors; actives 12% (n = 420,000); AID 686979, 2013; further: nearly all actives have a fitted effect of over 55% in size
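Cell growth measured by CellTiter-Glo luminescence after a minimum 48 h, 37 C compound exposure with 20 nM CPT in Tdp1-knockout DT40 cells stably expressing hTDP1, seeded 400/well; qHTS titration format.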
HT1080NT lethal: qHTS for induction of synthetic lethality in tumor cells producing 2HG: qHTS for the HT-1080-NT fibrosarcoma cell line | actives 1.6% (n = 360,000) | Potency, µM (top dose mostly 46.1 µM), hits mostly cytotoxic | HT-1080-NT fibrosarcoma viability, CellTiter-Glo ATP luminescence, 48 h;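 further: NT is the 2HG producing partner of a matched IDH1 knockdown line; nearly all actives have a fitted effect of over 55% in size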
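HT-1080-NT; 750 cells/well; 5% FBS RPMI; 48 h compound, 37 degrees C; CellTiter-Glo luminescence; curve fitting and curve-class assignment.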
HT1080 IDH1KD tx: qHTS for induction of synthetic lethality in tumor cells producing 2HG: qHTS for the HT-1080-IDH1KD cell line; actives 2% (n = 360,000); Potency, µM (highest dose often 46.1 µM), usual class: cytotoxic; AID 686971, 2013; HT-1080 IDH1 knockdown viability, ATP luminescence, 48 h
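% activity derives from luminescence (CellTiter-Glo), normalised to DMSO and no-cell wells. HT-1080-IDH1KD cells, 750/well, had 48 h compound exposure at 37 °C.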
TDP1 cell noCPT: qHTS for Inhibitors of human tyrosyl-DNA phosphodiesterase 1 (TDP1): qHTS in cells in absence of CPT. DT40 Tdp1-/- hTDP1 cells, no CPT, ATP luminescence, 48 h. Potency, µM (series often up to 46.2 µM), hits mostly inhibitors. actives 15% (n = 420,000). AID 686978, 2013; further: nearly all actives have a fitted effect of over 55% in size
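Readout: luminescence from CellTiter-Glo after 30 min in the dark at RT. Cells: DT40 Tdp1-/- with stable hTDP1, 400/well. Exposure: compounds alone, ≥48 hr, 37 °C.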
TGFb confirm: qHTS for Inhibitors of TGF-b: Confirmation of Cherry Picks | shares compounds with TGFb SMAD3 inh | HepG2 CAGA-GFP TGF-b reporter, GFP fluorescence, 18 h; cells stimulated with TGF-beta, 500 pg/mL | Potency, µM (doses to about 46.1 µM), hits mostly inhibitors | actives 63% (n = 1,600) | AID 720534, 2013; further: nearly all actives have a fitted effect of over 65% in size
HepG2 tox-2: qHTS for Inhibitors of TGF-b: Cytotox Counterscreen for Cherry Picks. shares compounds with TGFb SMAD3 inh. HepG2 CAGA-GFP viability, ATP luminescence, 18 h; cells stimulated with TGF-beta, 500 pg/mL. Potency, µM (doses to about 46.1 µM), usual class: inhibitors. actives 27% (n = 1,600); further: nearly all actives have a fitted effect of over 70% in size
CCL64 TGFb inh: qHTS for Inhibitors of TGF-b: CCL64 Cells Orthogonal Assay for Cherry Picks | CCL64 CAGA-GFP reporter, TGF-b stimulated, GFP fluorescence, 18 h | shares compounds with TGFb SMAD3 inh | Potency, µM (doses to about 46.1 µM), most hits filed as inhibitors | actives 41% (n = 1,600); further: nearly all actives have a fitted effect of over 65% in size
TGFb COP inh: qHTS for Inhibitors of TGF-b: Hit Validation in HepG2 Cells using COP promoter | shares compounds with TGFb SMAD3 inh | HepG2 COP-GFP TGF-b reporter, GFP fluorescence, 18 h; cells stimulated by added recombinant TGF-beta | Potency, µM (series often up to 46.1 µM), actives largely listed as inhibitors | actives 3% (n = 1,600) | AID 720537, 2013; further: nearly all actives have a fitted effect of over 70% in size
Numbers stand for hits; . = inactive; ? = inconclusive; / = no result given; ! = a repeat was not active; [ ] = dose if it differs, or a comment. Sampled rows, rich in hits. Any-hit rate of the full collection: about 17%. The call rests on the fitted dose curve; in most records, active means well fitted curve in the direction sought with a large enough effect; inconclusive means small, poorly fitted or top-dose-only effect, or another doubt; inactive means no such curve, though single readings can be large; an effect the other way counts as inactive or inconclusive.

SMILES	HepG2 tox-1	TGFb SMAD3 inh	TDP1 cell CPT	HT1080NT lethal	HT1080 IDH1KD tx	TDP1 cell noCPT	TGFb confirm	HepG2 tox-2	CCL64 TGFb inh	TGFb COP inh
CCCCN(C(=O)c1cccc(S(=O)(=O)N2CCN(C)CC2)c1)c1c(N)n(CCC)c(=O)[nH]c1=O	.	?	.	.	.	.	/	/	/	/
COc1ccc(-n2c(SCC(N)=O)nc3sc4c(c3c2=O)CCC4)cc1	.	.	.	.	.	.	/	/	/	/
CC(C)[C@H](NC(=O)c1cc2cc(Cl)ccc2n1C)C(=O)N[C@@H](C(=O)O)c1ccccc1	.	.	.	.	.	.	/	/	/	/
COc1ccccc1NC(=O)c1ccc([N+](=O)[O-])o1	13µM	2.8µM	13µM	?	?	16µM	?	?	?	.
COc1ccc(N2CCN(CC(=O)c3ccccc3)CC2)cc1	.	.	?	.	.	?	/	/	/	/
CCS(=O)(=O)c1ncc(Cl)c(C(=O)Nc2ccc(S(=O)(=O)N(C)c3ccccc3)cc2)n1	4.5µM!	3.5µM	0.73µM	2.6µM	3.7µM	0.65µM	4.6µM	4.1µM	1.6µM	7.3µM
COc1cccc(-c2ccc(NC(=O)C3CCCN(Cc4cnn(C)c4C)C3)cc2)c1 (stereo unspecified)	.	.	?	?	?	?	/	/	/	/
O=C(NCc1cccnc1)/C(=C\c1ccc(-c2ccc(Br)cc2)o1)S(=O)(=O)c1ccccc1	.	10µM	2.9µM	9.2µM	5.8µM	3.3µM	5.8µM	3.3µM	5.2µM	?
Cc1ccc(NC(=O)c2ccccc2NS(=O)(=O)c2ccc(Cl)s2)cc1S(=O)(=O)N1CCOCC1	.	?	13µM	?	?	12µM	13µM	?	8.2µM	.
O=c1[nH]c2cc(F)ccc2c2ccc(F)cc12	.	.	?	.	.	.	/	/	/	/
CC(=O)Nc1cc(-c2ccccc2CN(C)C)cn2c(-c3ccc(F)c(Cl)c3)cnc12	.	?	?	.	.	?	/	/	/	/
CCNC(=O)NC1(C(=O)Nc2ccc3c(c2)OCCO3)CCCCC1	.	.	.	.	.	.	/	/	/	/
CC(C)C[C@@H](CN1CCC[C@@H]1CN1C(=S)NC[C@@H]1Cc1ccc(O)cc1)N1C[C@H](Cc2ccc(O)cc2)N(CC2CCCCC2)C1=S	.	7.1µM	18µM	23µM	?	16µM	16µM	?	5.8µM	?
Cc1ccccc1CS(=O)(=O)c1ncc(Cl)c(C(=O)Nc2ccc(F)cc2)n1	22µM	10µM	3.3µM	?	?	2.1µM	?	?	3.7µM	?
COc1ccc(OC)c(NC(=O)c2nc(S(=O)(=O)Cc3ccccc3)ncc2Cl)c1	7.9µM	3.5µM	0.58µM	4.6µM	3.7µM	0.58µM	4.6µM	6.5µM	3.7µM	10µM
Cc1cc(C)nc(-n2nc(C)cc2NC(=O)CN2CCC(C)CC2)n1	.	16µM	5.2µM	.	.	5.8µM	?	.	.	.
COc1ccc(S(=O)(=O)N2CCCCC2C)cc1 (stereo unspecified)	.	.	.	.	.	.	/	/	/	/
O=C(Nc1ccccn1)c1ccc([N+](=O)[O-])o1	.	10µM	16µM	?	?	16µM	16µM	?	?	.
COc1cccc(-c2cnc3c(NC=O)cc(-c4ccc(OC)cc4OC)cn23)c1	.	4.5µM	0.015µM	?	?	0.021µM	4.1µM	.	3.3µM	.
COc1cc2c(c(OC)c1OC)-c1ccc(SC)c(=O)cc1C(NC=O)CC2 (stereo unspecified)	.	.	0.13µM	0.046µM	?	0.16µM	?	23µM	?	.
COc1cccc(CNc2nc3cc(-c4ccsc4)sc3c(=O)n2C)c1OC	.	?	?	?	?	?	?	?	?	.
Cc1ccc(C)c(Oc2nc3c(c(=O)n(C)c(=O)n3C)n2Cc2ccccc2)c1	.	.	?	/	/	?	/	/	/	/
CCOc1ccc(C(C)NC(=S)NC2CCCCC2)cc1 (stereo unspecified)	.	.	?	?	.	?	/	/	/	/
O=C(/C=C/c1c(F)cccc1Cl)Nc1nc2ccccc2[nH]1	.	.	.	.	.	?	/	/	/	/
COc1cc2c(c(Br)c1N)-c1cc(Br)c(N)cc1C2=O	.	?	.	?	?	.	0.58µM	0.58µM	.	.
SMILES	HepG2 tox-1	TGFb SMAD3 inh	TDP1 cell CPT	HT1080NT lethal	HT1080 IDH1KD tx	TDP1 cell noCPT	TGFb confirm	HepG2 tox-2	CCL64 TGFb inh	TGFb COP inh
Cc1ccc(C(=O)OC(C(=O)O)C(OC(=O)c2ccc(C)cc2)C(=O)O)cc1 (stereo unspecified)	.	.	.	.	.	.	/	/	/	/
O=C(Nc1cccc(NC(=O)c2ccccc2Cl)c1)c1ccc([N+](=O)[O-])o1	.	3.5µM	8.2µM	?	9.2µM	5.8µM	1.3µM	6.5µM	8.2µM	?
O=C(Cc1nnc(NC(=O)Nc2ccccc2)s1)Nc1ccccc1	.	.	.	.	.	.	/	/	/	/
COc1cc(C2C3=C(COC3=O)OC(C)(C)Oc3cc4c(cc32)OCO4)cc(OC)c1OC (stereo unspecified)	.	2.8µM	1µM	?	?	0.73µM	?	.	?	.
CCC(C)C(=O)Nc1nnc(SCC(=O)NC(C)(C)C)s1 (stereo unspecified)	.	.	.	.	.	.	/	/	/	/
COC(=O)C1CCN(Cc2ccc3c(c2)CN(C(=O)C2Cc4ccccc4O2)CCO3)CC1 (stereo unspecified)	/	/	.[9.04 µM]	/	/	.	/	/	/	/
Cc1cccc(C)c1NC(=O)C1(C)CN(S(C)(=O)=O)CC(=O)N1Cc1ccc2c(c1)OCO2 (stereo unspecified)	/	/	.	.	.	.	/	/	/	/

High-throughput results: PubChem, National Center for Advancing Translational Sciences (NCATS)
